Experimental data published in PubChem BioAssay.
Active and inactive are the calls of the source. Unless noted, no rule for the calls is given here.

Key:
[1] = A549 cell viability effects, profiling panel, calcein-AM fluorescence, 48 h, basal (AID 1162); settings: higher = more signal; also: test concentration not given here
[2] = adipocyte viability effects, profiling panel, cell-based, 3T3-L1 adipocytes, calcein-AM fluorescence, 48 h, basal (AID 1163); settings: 3T3-L1 adipocytes viability, higher = more signal; also: test concentration not given here
[3] = HepG2 cell viability effects, profiling panel, calcein-AM fluorescence, 48 h, basal (AID 1164); settings: higher = more signal; also: test concentration not given here
[4] = MM1S cell viability effects, profiling panel, calcein-AM fluorescence, 48 h, basal (AID 1165); settings: higher = more signal;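 also: viability of MM1S multiple myeloma cells under basal unstimulated conditions; test concentration not given here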
[5] = basal RPMI8226 viability, no added stimulus, profiling panel, cell-based, calcein-AM fluorescence, 48 h, PK04 Diversity Set (AID 1166); settings: RPMI8226 myeloma viability, higher = more signal;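 also: cells grown under basal conditions without added stimulus; test concentration not given here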
[6] = basal HepG2 mitochondrial membrane potential changes, profiling panel, cell-based, JC-1 fluorescence, 24 h, 100 nL compound (AID 1167); settings: higher = more signal; also: test concentration not given here
[7] = basal 3T3-L1 adipocyte mitochondrial potential changes, profiling panel, cell-based, JC-1 fluorescence, 3T3-L1 adipocytes, 24 h, 100 nL compound (AID 1168); settings: JC-1 mitochondrial fluorescence, higher = more signal, called active from +8 up or from −8 down; also: test concentration not given here
[8] = basal RPMI8226 mitochondrial membrane potential changes, profiling panel, cell-based, JC-1 fluorescence, 24 h, 100 nL compound (AID 1169); settings: RPMI8226 myeloma, JC-1 mitochondrial potential fluorescence, higher = more signal; also: test concentration not given here
[9] = basal MM1S mitochondrial membrane potential changes, profiling panel, cell-based, JC-1 fluorescence, 24 h, 100 nL compound (AID 1170); settings: higher = more signal; also: test concentration not given here
[10] = A549 lung cancer cell viability effects, profiling panel, resazurin fluorescence, 24 h, PK04 Diversity Set (AID 1171); settings: higher = more signal, called active from +8 up or from −8 down; also: test concentration not given here
[11] = HepG2 liver cancer cell viability effects, profiling panel, resazurin fluorescence, 24 h, PK04 Diversity Set (AID 1172); settings: higher = more signal; also: test concentration not given here
[12] = basal S. cerevisiae growth modulation, no modifier, primary screen, OD600, strain BY4716, 24 h, basal condition (AID 1173); settings: OD600, 24 h, higher = more signal, called active from +8 up or from −8 down
[13] = MM1S myeloma cell viability, profiling panel, resazurin fluorescence, basal, 24 h, PK04 Diversity Set (AID 1174); settings: higher = more signal, called active from +8 up or from −8 down;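 also: MM1S multiple myeloma cell line; test concentration not given here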
[14] = target: Dihydroorotate dehydrogenase (quinone), mitochondrial (Plasmodium falciparum (isolate 3D7)) (UniProt Q08210); assay: PfDHODH enzyme inhibitors, primary screen, biochemical, C-terminal His tag, absorbance 600 nm (AID 1175); settings: DCIP absorbance 600 nm, higher = more signal, called active from +8 up or from −8 down;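 also: recombinant parasite enzyme with a five histidine tag at its C terminus; test concentration not given here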
Chain of Dihydroorotate dehydrogenase (quinone), mitochondrial (Plasmodium falciparum (isolate 3D7)) (Q08210 whole entry, looked up): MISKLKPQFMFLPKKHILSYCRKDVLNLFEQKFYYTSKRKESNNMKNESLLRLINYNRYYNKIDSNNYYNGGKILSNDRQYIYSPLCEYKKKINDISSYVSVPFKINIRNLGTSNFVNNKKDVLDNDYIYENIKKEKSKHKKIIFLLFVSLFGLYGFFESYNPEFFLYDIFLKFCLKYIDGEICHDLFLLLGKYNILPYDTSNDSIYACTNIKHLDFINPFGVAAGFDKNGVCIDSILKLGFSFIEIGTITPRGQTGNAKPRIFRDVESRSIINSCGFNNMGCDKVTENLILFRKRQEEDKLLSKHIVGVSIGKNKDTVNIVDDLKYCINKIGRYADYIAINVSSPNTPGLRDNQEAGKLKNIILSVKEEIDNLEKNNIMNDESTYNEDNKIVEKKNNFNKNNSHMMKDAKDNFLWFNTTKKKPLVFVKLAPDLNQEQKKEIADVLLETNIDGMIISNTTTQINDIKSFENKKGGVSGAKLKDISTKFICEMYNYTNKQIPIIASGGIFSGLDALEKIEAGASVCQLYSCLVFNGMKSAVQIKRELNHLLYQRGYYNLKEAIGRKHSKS

[15] = P. aeruginosa biofilm formation inhibitors, primary screen, strain PAO1, LB-PBS medium, absorbance 600 nm (AID 1176); also: test concentration not given here; settings: P. aeruginosa PAO1 growth/biofilm, A600, 12 h; higher = more signal
[16] = S. cerevisiae RM11-1a growth modifiers, primary screen, strain RM11-1a, OD600, basal, 24 h (AID 1177); settings: OD600, 24 h, higher = more signal, called active from +8 up or from −8 down;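 also: cultures grown under basal conditions with no added stressor; test concentration not given here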
[17] = E. coli acrAB mutant growth effects, primary screen, E. coli filamentation inducers, strain DRC39, OD650, 24 h (AID 1178); settings: higher = more signal, called active from +8 up or from −8 down;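 also: growth measured as culture turbidity by optical density at 650 nm; test concentration not given here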
[18] = E. coli acrAB mutant growth effects, primary screen, E. coli filamentation inducers, strain DRC39, OD650, 48 h (AID 1179);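 also: screen aims at cell division blockers that make cells filament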; settings: E. coli DRC39 delta-acrAB growth, higher = more signal, called active from +8 up or from −8 down
[19] = RPMI8226 myeloma cell viability, profiling panel, resazurin fluorescence, basal, 24 h, PK04 Diversity Set (AID 1180); settings: higher = more signal;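 also: RPMI8826 multiple myeloma cell line at 5000 cells per well; test concentration not given here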
[20] = target: E3 ubiquitin-protein ligase XIAP (Homo sapiens) (UniProt P98170); assay: XIAP binders, primary screen, biophysical, small-molecule microarray, fluorescence 635 nm (AID 1181); settings: small-molecule microarray binding, higher = more signal;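 also: score merges 667 nm emission and signal to noise over triplicate slides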
Chain of E3 ubiquitin-protein ligase XIAP (Homo sapiens) (P98170 whole entry, looked up): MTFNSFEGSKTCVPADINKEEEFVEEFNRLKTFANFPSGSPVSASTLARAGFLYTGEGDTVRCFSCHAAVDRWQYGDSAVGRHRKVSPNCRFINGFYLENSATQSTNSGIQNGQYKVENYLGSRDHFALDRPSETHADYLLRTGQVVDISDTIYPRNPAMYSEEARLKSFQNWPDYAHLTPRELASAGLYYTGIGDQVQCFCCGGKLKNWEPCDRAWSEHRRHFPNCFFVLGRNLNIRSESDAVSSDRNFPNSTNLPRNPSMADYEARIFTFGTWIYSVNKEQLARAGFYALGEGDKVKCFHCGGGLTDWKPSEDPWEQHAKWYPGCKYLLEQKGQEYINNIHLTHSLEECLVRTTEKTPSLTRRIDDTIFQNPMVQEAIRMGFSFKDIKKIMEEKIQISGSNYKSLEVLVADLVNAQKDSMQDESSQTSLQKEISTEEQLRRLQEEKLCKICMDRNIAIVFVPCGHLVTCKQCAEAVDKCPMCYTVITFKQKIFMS

Row | Structure (SMILES) | z-score [1] | z-score [2] | z-score [3] | z-score [4] | z-score [5] | z-score [6] | z-score [7] | z-score [8] | z-score [9] | z-score [10] | z-score [11] | z-score [12] | z-score [13] | composite z-score [14] | z-score [15] | z-score [16] | z-score [17] | z-score [18] | z-score [19] | composite z-score [20]
1 | O=C1C[C@@](C(=O)O)(c2ccc([N+](=O)[O-])cc2)[C@@H](c2ccc(CO)cc2)N1C1CCCCC1 | 0.903 | -0.0886 | -0.28 | -1.43 | -2.67 | 0.969 | -1.22 (inactive) | -0.145 | -0.247 | 0.361 (inactive) | -0.562 | 0.408 (inactive) | -0.544 (inactive) | -0.0999 (inactive) | -0.0123 (inactive) | 1.3 (inactive) | 0.576 (inactive) | -0.199 (inactive) | 0.0311 | -0.193
2 | COCCCNC(=O)[C@@]1(CCS(=O)(=O)c2ccccc2)COC(c2ccc(OCCCO)cc2)=N1 | -0.222 | 1.11 | -0.771 | -0.181 | -0.49 | -0.903 | -0.736 (inactive) | -0.249 | -0.0725 | -0.468 (inactive) | -0.721 | -0.25 (inactive) | -0.849 (inactive) | -0.565 (inactive) | 0.19 (inactive) | -0.19 (inactive) | 0.199 (inactive) | 0.103 (inactive) | -0.508 | 0.218
3 | OCCCC1=CC(c2ccc(CN3CCCC3)cc2)N(Cc2cccc(OC(F)(F)F)c2)CC1 (stereo not given) | -4.68 | -0.267 | -4.99 | -3.3 | -3.83 | -0.125 | 0.367 (inactive) | -0.739 | -2.38 | 0.194 (inactive) | -2.32 | -5.01 (inactive) | -6.82 (inactive) | -1.2 (inactive) | 0.318 (inactive) | 0.195 (inactive) | -1 (inactive) | -1.83 (inactive) | -5.61 | 0.215
4 | C=C(CCCC)/C(=C/C[C@H](OC(=O)c1ccncc1)c1ccccc1OCCO)c1cc(C(=O)OC)ccc1OC | -0.0906 | 0.503 | -0.629 | -3.29 | -1.82 | 2.06 | -0.292 (inactive) | -0.262 | 0.732 | 0.613 (inactive) | -0.345 | 0.431 (inactive) | 0.531 (inactive) | -1.36 (inactive) | 0.297 (inactive) | -0.3 (inactive) | 0.128 (inactive) | 0.0401 (inactive) | 1.09 | -0.184
5 | COC(=O)C1(Cc2ccccc2)C=C2C(=C(C)C(=O)C2C)CN1 (stereo not given) | -0.865 | 0.45 | 0.159 | 0.232 | 0.213 | -0.237 | -0.046 (inactive) | 0.151 | -0.762 | -1.21 (inactive) | -0.896 | 1.1 (inactive) | -0.86 (inactive) | -1.98 (inactive) | 0.452 (inactive) | -0.527 (inactive) | 0.858 (inactive) | 1.2 (inactive) | -0.625 | -0.168
6 | C=CCNC(=O)[C@H]1[C@@H]2C(=O)O[C@@H](c3ccccc3)[C@@H](c3ccccc3)N2[C@@H](c2ccc(OCCO)cc2)[C@]12C(=O)Nc1ccccc12 | 0.375 | 1.35 | -0.503 | 0.287 | -0.62 | -1.21 | -0.00331 (inactive) | -0.522 | -0.377 | 1.02 (inactive) | 0.429 | 0.997 (inactive) | 1.13 (inactive) | -0.26 (inactive) | -0.172 (inactive) | 1.69 (inactive) | 0.237 (inactive) | -0.564 (inactive) | 0.608 | 0.347
7 | Cc1ccc(S[C@]2(C(=O)NCc3ccccc3)CC(=O)N(Cc3ccccc3C(F)(F)F)[C@@H]2c2ccc(CO)cc2)cc1 | 0.653 | 0.269 | 1.73 | 0.0811 | 1.36 | 0.779 | 0.311 (inactive) | -0.0337 | -0.216 | -1.35 (inactive) | -0.704 | -0.359 (inactive) | 0.103 (inactive) | -1.27 (inactive) | 0.416 (inactive) | -1.38 (inactive) | 0.57 (inactive) | 1.46 (inactive) | -0.307 | 0.109
8 | CC=CC(O)C1C=CC2C(=O)NC(=O)C2N1Nc1ccc(Cl)cc1Cl (stereo not given) | -1.54 | -0.883 | -1.14 | -0.866 | -0.624 | -2.04 | -1.04 (inactive) | 0.501 | -0.446 | -0.458 (inactive) | -1.2 | -11.4 (active) | -1.53 (inactive) | 0.733 (inactive) | 0.723 (inactive) | 1.52 (inactive) | -0.427 (inactive) | -0.356 (inactive) | -1.68 | -0.113
9 | C[N+](C)(C)CCCC[C@@H]1NC(=O)[C@@H]2C[C@H](C(=O)NCc3ccc(F)cc3)[C@H](c3ccc(O)cc3)N2C1=O | 0.993 | -0.335 | 0.698 | 0.481 | -0.114 | 1.62 | -0.41 (inactive) | -0.0248 | -0.524 | -0.0894 (inactive) | -0.348 | 0.628 (inactive) | 0.0125 (inactive) | 0.0528 (inactive) | 0.683 (inactive) | 0.506 (inactive) | 0.426 (inactive) | 0.577 (inactive) | 0.276 | 0.0223
